Marburg entry inh – inhibitors of Marburg virus binding or cell entry. AID 540276. Potency, µM (top dose mostly 37.8 µM), inactives show top-dose activity change, negative = inhibition, hits mostly inhibitors. Marburg virus pseudotyped entry inhibition, cell reporter. actives 1.8% (n = 300,000); calls by dose curve; tested in HEK293 cells; also: potency is read from the fitted curve at half-maximal effect; % is scaled to controls: 0 for no effect and ±100 for the full control effect
VACV mCherry inh – inhibitors of vaccinia virus infection (mCherry reporter signal); Vaccinia virus mCherry reporter infection, fluorescence; AID 720579; actives 0.63% (n = 310,000); Potency, µM (highest dose often 36.5 µM), without a hit: top-dose activity change, negative = inhibition, actives largely listed as inhibitors; calls by dose curve; tested in A549 cells; also: potency is read from the fitted curve at half-maximal effect; % is scaled to controls: 0 for no effect and ±100 for the full control effect; nearly all actives have a fitted effect of over 35% in size
CHX counter – counter-screen for Shiga toxin inhibitors: cycloheximide protein synthesis inhibition | actives 12% (n = 300,000) | cell reporter, cycloheximide protein synthesis inhibition counterscreen | max response, % | AID 2314; in the data active = max response mostly above about 13%, no sharp cut-off; inactive = mostly below about 14%; also: read at 38.3 µM for the half of the compounds with a filed dose; 0% is about no effect
LASV entry inh – inhibitors of Lassa virus binding or cell entry; Potency, µM (titrated, usually from 37.9 µM), inactives show at the highest dose activity change, negative = inhibition, actives largely listed as inhibitors; Lassa virus pseudotype entry inhibition, cell reporter; actives 1.2% (n = 300,000); calls by dose curve; tested in HEK293 cells; also: potency is read from the fitted curve at half-maximal effect; % is scaled to controls: 0 for no effect and ±100 for the full control effect; nearly all actives have a fitted effect of over 50% in size
VACV Venus inh – vaccinia inhibition (Venus reporter) | actives 0.46% (n = 330,000) | Potency, µM (doses to about 36.5 µM), for inactives: top-dose activity change, negative = inhibition, usual class: inhibitors | Vaccinia virus Venus reporter expression, fluorescence; calls by dose curve; tested in A549 cells; also: potency is read from the fitted curve at half-maximal effect; % is scaled to controls: 0 for no effect and ±100 for the full control effect; nearly all actives have a fitted effect of over 30% in size
Shiga toxin inh – inhibitors of Shiga toxin in Vero cells | Vero cells, Shiga toxin protein synthesis inhibition reporter | inhibition, % at 38.7 µM | actives 9.2% (n = 290,000) | AID 2315; in the data active = inhibition mostly above about 28%, no sharp cut-off; inactive = mostly below about 43%; also: 0% is about no effect
* = called active by the depositor; i = inactive; ? = inconclusive; . = no result given; + = active, no number; [ ] = another dose, or the depositor's remark. Shown is part of a subset that was picked to be rich in hits.

SMILES	Marburg entry inh	VACV mCherry inh	CHX counter	LASV entry inh	VACV Venus inh	Shiga toxin inh
O=[N+]([O-])c1ccc(-c2csc(N/N=C/c3cccnc3)n2)cc1	.	?	3	.	-8%	-7
Cc1ccc(S(=O)(=O)c2nc(-c3cccs3)oc2SCC(=O)Nc2cc(C)cc(C)c2)cc1	?	-11%[7.34 µM]	.	-24%[46.1 µM]	-5%[7.34 µM]	.
COc1ccc(/C=C/C(=O)NC(=S)N2CCN(c3ccccc3OC)CC2)cc1	?	-10%	20*	26%[46.1 µM]	0%	22
Cc1nc(/C=C/c2ccccc2)cc(/C=C/c2ccccc2)n1	2%	.	30*	1%	.	63*
CC(C)C(=O)Nc1cccc(NC(=S)NC(=O)c2ccc(Cl)cc2)c1	?	.	65*	-29%	.	67*
O=C(c1ccc(F)cc1)c1cc2ccc(O)cc2oc1=O	?	-12%	12	8%[46.1 µM]	-2%	25
COc1ccc(-c2c[n+]3c(n2-c2ccc(C)cc2)CCCCC3)cc1	7.1µM*	i	14	5µM*	-18%	37
CCOC(=O)c1cc2c(=O)c3cc(C)ccc3oc2nc1C	20%[46.1 µM]	i	40*	?	-11%	52*
Cc1cccc(CS(=O)(=O)Cc2ccc(C(=O)NCc3ccc(F)cc3)o2)c1	.	-23%	.	?	-21%	.
Cc1ccc(Nc2nc3c(c(=O)[nH]2)CCCC3)cc1	2%	i	-3	-1%	-2%	21
Cc1cc(OCC(=O)N2CCCN(C)CC2)ccc1Cl	11%[46.1 µM]	i	16*	18%[46.1 µM]	-7%	-16
CCc1nnc(NC(=O)CSc2nc(-c3ccccc3)c(-c3ccccc3)o2)s1	25%	-8%	-1	8%	-9%	-2
Cc1ccc(NC(=O)Nc2ccc(Cl)cc2)c(Br)c1	?	-8%	28*	14%	-4%	+
ClCc1nnc(-c2cc3c(s2)CCCC3)o1	16%[46.1 µM]	-18%	50*	-3%[46.1 µM]	-19%	67*
CC1=C(C(=O)Nc2ccccc2C)C(c2ccco2)n2ncnc2N1 (stereo not drawn)	.	1%	.	5%[46.1 µM]	8%	.
COc1ccc2c(c1OC)C(=O)N1N=C(c3ccccc3)CC21 (stereo not drawn)	5%	-16%[1.46 µM]	18*	5%	-29%	31
CCN(CCn1cccn1)C(=O)CCc1nnc(C2CCCCC2)o1	.	-4%	12*	.	2%	38*
CC(=O)c1ccc(OC(C)c2nc3ccccc3s2)cc1 (stereo not drawn)	7%[46.1 µM]	-5%	30*	-22%	-2%	75*
COc1nc(Nc2ccc(C(C)C)cc2)nc(OC)n1	-10%	i	41*	?	-4%	48*
O=C(Nc1nc2ccccc2[nH]1)C1CCN(C(=O)c2ccc(F)cc2)CC1	-7%[46.1 µM]	-14%	.	9%	-16%	.
NC(=O)c1c(/N=C/c2cccnc2)sc2c1CCCC2	-20%	-27%	25*	18%	-20%	47*
CCOC(=O)C1(Cc2ccccc2)CCN(C2Cc3ccccc3C2)CC1	?	-20%	-5	2%[46.1 µM]	-10%	-2
Cn1cccc1/C=C(\C#N)C(N)=S	7%	-8%	-1	29%	-10%	2
CCN(CC)c1ccc(/C=N/N2CCN(c3ccccn3)CC2)cc1	17%	i	2	19%	-6%	-8
c1ccc2sc(SCc3ccc(-c4nnco4)cc3)nc2c1	?	-21%	38*	11µM*	-17%	73*
SMILES	Marburg entry inh	VACV mCherry inh	CHX counter	LASV entry inh	VACV Venus inh	Shiga toxin inh
Cc1cccc(-c2nnc(-c3ccccc3)o2)c1	28%	.	33*	0%	18%	56*
COc1ccc(C(=O)NCc2nc(-c3cccc(NC(=O)c4ccc(C)s4)c3)oc2C)cc1	.	-11%	.	.	0%	.
CC(O)(COc1ccccc1)c1ccc2c(c1)CN(Cc1cccn1-c1ccccn1)CCO2 (stereo not drawn)	.	-13%	.	.	-1%	.
Cc1noc(NS(=O)(=O)c2ccc(NC(=O)/C=C/c3ccccc3)cc2)c1C	2%	-16%	.	32%	-14%	.
COc1ccccc1CNS(=O)(=O)c1ccc(-c2cc(C(F)(F)F)on2)s1	.	-10%	.	3%[46.1 µM]	-16%	.
CC(OC(=O)c1ccc(Cl)c(S(=O)(=O)N2CCc3ccccc32)c1)C(=O)Nc1ncc(Cl)cc1Cl (stereo not drawn)	?	-4%	0	13%	-4%	-3
COc1ccccc1NC(=O)N1CCN(c2nnc(C)c3c(C)n(-c4ccc(Cl)cc4)nc23)CC1	.	?	.	15%[46.1 µM]	?	.
NNC(=O)CS(=O)(=O)CS(=O)(=O)CC(=O)NN	20%	-11%	16	-10%	-5%	-14
O=C(Nc1ccc(N2CCCC2)c(Cl)c1)c1ccc([N+](=O)[O-])cc1	-2%	.	15	1%	.	9
COc1ccc(OC)c(NC(=O)Nc2ccc3c(c2)OCO3)c1	.	.	15*	.	.	56*
CCc1nn(CC(=O)NCCCc2ccccc2)c(=O)c2cc3ccccc3n12	?	2%	.	.	-6%	.
Cc1cc(C(=O)NC(C)CCc2ccccc2)ccc1[N+](=O)[O-] (stereo not drawn)	-1%[46.1 µM]	i	18*	-28%[46.1 µM]	-11%	.
COc1ccccc1CNC(=O)Cn1cccc1C(=O)c1ccccc1	.	i[7.34 µM]	28	.	0%[7.34 µM]	48*
NC(CCc1ccccc1)c1csc(Nc2cnccn2)n1 (stereo not drawn)	.	10µM*	.	.	?	.
COc1ccc(C(=O)COC(=O)CCc2ccccc2)cc1	7%[46.1 µM]	i	6	1%	-12%	-2
O=C(NCC1OCCc2ccccc21)c1ccc(NC(=O)c2ccccc2Cl)cc1 (stereo not drawn)	7.9µM*	-13%	10	?	-18%	1
COc1ccccc1CNC(=O)Cn1c(=O)nc(-c2ccccc2)c2ccccc21	.	-14%	.	?	-7%	.
O=C(Nc1nc2c(ccc3ccccc32)s1)c1ccco1	15µM*	.	47*	?	.	102*
O=C(NCCN1CCOCC1)c1cc(-c2ccc(F)cc2)nc2ccccc12	22%	-12%	.	?	-10%	.
COc1ccc(CNC(=O)Cc2c(C)c3cc4c(C)coc4c(C)c3oc2=O)cc1OC	7%[46.1 µM]	-3%	.	?	-1%	.
Cc1ccc2nc(-c3ccc(SCC(=O)O)nc3)[nH]c2c1	?	i	24	?	-10%	27
CC(=NNc1nc2ccccc2s1)c1ncccn1	?	1µM*	.	1µM*	19%	.
O=C(NCCC1=CCCCC1)c1ccc2c(c1)N(Cc1ccc(Cl)cc1)C(=O)c1ccccc1S2=O (stereo not drawn)	?	?	.	-22%[46.1 µM]	?	.
COC(=O)c1ccc(CN2CCC3(CCC(CNC(=O)c4ccco4)O3)CC2)cc1 (stereo not drawn)	.	-2%	.	.	-19%	.
CC(C)NC(=O)/C(=N\O)c1ccccc1	15%	.	-3	15%	.	-10

From PubChem BioAssay
